# Test results from the OligoGym collection.
# Molecular target: FRMD4B
# Test: pooled miR-30 sensor sort-seq; sequence = guide strand
# Conditions: shRNA
# Also: reference of the scale not given here.
row,Sequence,sensor-assay potency score (higher = more potent)
1,TTTCTTTGCAGCTTCCACCAGC,-0.481
2,TTGCTCTTCACTAACTTCTGAG,-0.0574
3,TAAACTGCCATTACTTGCCATG,-1.04
4,TTGAAGTAGAAACATTCTGTTT,-1.02
5,TATTAGAAAATTACTCTCCAGT,0.00309

# Molecular target: FRRS1
# Test: as above
# Conditions: shRNA
row,Sequence,sensor-assay potency score (higher = more potent)
1,ATAAGCATCATCATCACCCATC,-0.528
2,TTTTATACTTCTCAACAACTGT,-0.421
3,AAGAACACTGCATAACACCGTC,-0.249
4,TTCAACTCCAGAACAACCTCAG,0.767
5,TAACAGTAGTCATCCATGCCAC,-0.274
6,TAAATTGCCAACACTGCCTTTT,-0.275
7,TATGCTAACAGTAGTCATCCAT,0.0935
8,TTATTCTAGCAGCTGTTCCCAT,-0.391
9,TTCTTCTGAAAGAACACTGCAT,0.427
10,TAACTTCAATCTGATCTCCTGG,0.0664
11,TGACAAAGTAACTTCAATCTGA,0.192
12,TAAGGCACCATGAACCTTCAGA,-0.182

# Molecular target: FTL
# Test: as above
# Conditions: shRNA
row,Sequence,sensor-assay potency score (higher = more potent)
1,TAAGCTTCACTTCCTCATCTAG,-0.516
2,TGATAAGCTTCACTTCCTCATC,-1.37
3,TTCGAAGAGATACTCGCCCAGC,-0.73
4,TTTGCATCTTCAGGAGACGCTC,-0.792
5,TCTTGATAAGCTTCACTTCCTC,-0.871
6,TTCTCCTCGGCCAATTCGCGGA,-1.13
7,TTGCATCTTCAGGAGACGCTCG,-0.127
8,TTGATAAGCTTCACTTCCTCAT,-0.312
9,TAGGAAGTGAGTCTCCAGGAAG,-1.72
10,TTCCAGAGCCACATCATCGCGG,-0.592
11,TTTCGAAGAGATACTCGCCCAG,-0.301
12,TTTTACCCCACTCATCTTCAGC,-1.2
13,TTTTTCTCCAGGGCCATGGCAG,-1.05
14,TTCAGGAGACGCTCGTAGCCCT,-0.927
15,TTGATGTCCTGGAAGAGAGCGC,-0.331
16,TTCAGCTGGCTTCTTGATGTCC,-0.855
17,ATCTAGGAAGTGAGTCTCCAGG,-1.73
18,TCTAGGAAGTGAGTCTCCAGGA,-0.902
19,ATGAAGATCCAAAAGGGCCTGG,-0.154
20,TCCAGAGCCACATCATCGCGGT,-0.991
21,TACCCCACTCATCTTCAGCTGG,-0.815
22,TTCACTTCCTCATCTAGGAAGT,-0.832
23,TTGACCAGGCTGTTGACGGCTG,-0.48
